Shown are actives, neighbours in structure and some others; about 7.3% of the full set was active somewhere.
SMN2 splice enh: enhancers of SMN2 splice variant expression | 210,000 compounds, 2.8% hits | HEK293 SMN2-luciferase splicing reporter, luminescence, 30-36 h | AID 1458 | Potency, µM (top dose mostly 46.1 µM), for the others: at the top dose activity change, positive = activation, most hits filed as activators; further: % of control where 0% means no effect; nearly all actives have a fitted effect of over 55% in size
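qHTS luciferase splicing reporter: luminescence rises when SMN2 exon 7 is included in transfected HEK293 cells. Compound exposure lasted 30-36 h at 37C, with 4.5 mM final sodium butyrate as control, followed by a ONE-Glo read.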
Rab9 prom act: Rab9 promoter activation; Potency, µM (top dose mostly 9.22 µM), inactives show at the top dose activation, negative = inhibition, usual class: activators; 320,000 compounds, 2.8% hits; Huh7 Rab9 promoter-luciferase reporter, luminescence, 24 h; further: % of control where 0% means no effect; nearly all actives have a fitted effect of over 60% in size
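Cell-based reporter: Huh7 stable for Rab9 promoter-driven luciferase, plated in reduced-serum medium with 10% FBS at 1500 cells/well, compound-treated 24 h at 37 °C, luminescence read after 10 min reagent.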
FLuc modulator: counter-screen for miR-21 project: firefly luciferase inhibitors or activators. P08659. Potency, µM (doses to about 57.5 µM), for the others: at the top dose activity change, negative = inhibition, actives largely listed as inhibitors. purified FLuc, Km substrates, luminescence inhibition. 360,000 compounds, 6.9% hits. AID 588342;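 further: plate controls were vehicle for no effect and reference inhibitor for full effect; nearly all actives have a fitted effect of over 55% in size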
Target sequence (P08659 whole entry, looked up): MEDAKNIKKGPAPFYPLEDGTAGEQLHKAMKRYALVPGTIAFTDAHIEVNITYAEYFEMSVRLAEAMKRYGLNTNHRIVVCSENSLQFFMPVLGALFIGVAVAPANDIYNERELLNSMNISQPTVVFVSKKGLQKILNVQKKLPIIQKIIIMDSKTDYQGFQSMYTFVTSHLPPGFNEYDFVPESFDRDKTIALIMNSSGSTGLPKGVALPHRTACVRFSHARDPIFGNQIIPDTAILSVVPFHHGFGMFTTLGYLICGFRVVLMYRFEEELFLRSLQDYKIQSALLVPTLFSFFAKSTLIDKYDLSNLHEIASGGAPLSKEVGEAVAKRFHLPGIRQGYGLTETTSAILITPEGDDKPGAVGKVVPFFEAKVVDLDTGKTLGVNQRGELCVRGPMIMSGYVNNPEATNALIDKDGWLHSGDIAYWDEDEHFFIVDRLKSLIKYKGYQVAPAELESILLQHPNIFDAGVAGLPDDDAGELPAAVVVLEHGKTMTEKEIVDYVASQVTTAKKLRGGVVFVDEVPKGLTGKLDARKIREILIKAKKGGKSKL
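Purified P. pyralis luciferase (10nM final) with 10uM D-luciferin and 10uM ATP (Km levels) in 50mM Tris acetate pH 7.5, 10mM Mg acetate, 0.01% Tween-20, 0.05% BSA; qHTS 6-point titration, ~60 µM downward; luminescence read.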
NPC1 promoter act: NPC1 promoter activation; Huh7 NPC1 promoter luciferase reporter, 24 h; Potency, µM (doses to about 9.22 µM), without a hit: at the highest dose activation, usual class: activators; 320,000 compounds, 2.4% hits; AID 485313; further: % of control where 0% means no effect; nearly all actives have a fitted effect of over 60% in size
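Luminescence from an NPC1 promoter-driven luciferase reporter in stably transfected Huh7 cells was measured after 24 h compound treatment at 37 °C, followed by 10 min ambient incubation with luciferase detection reagent.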
uPA surface inh: cell surface uPA generation inhibition; cell surface uPA generation assay, qHTS; Potency, µM (top dose mostly 38.3 µM), inactives show at the top dose activity change, negative = inhibition, most hits filed as inhibitors; 330,000 compounds, 0.31% hits; AID 540303; active means well fitted inhibition curve with a large enough effect; inconclusive means small, poorly fitted or top-dose-only effect; inactive means no such curve, though single readings can be large or run the other way; tested in mouse RAW 264.7 cells; further: on the % scale 0 is the no-effect control and ±100 the full control effect; nearly all actives have a fitted effect of over 55% in size
ELG1 genotoxic: induces genotoxicity in HEK293T cells with luciferase-tagged ELG1; AID 504466; 330,000 compounds, 1.3% hits; HEK293T ELG1-luciferase reporter, luminescence, 16 h; Potency, µM (highest dose often 46 µM), for inactives: at the top dose activity change, positive = activation, usual class: activators; further: % of control where 0% means no effect; nearly all actives have a fitted effect of over 60% in size
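Step 1: seed 2,000 HEK293T ELG1-luciferase cells per well. Step 2: add compound or DMSO, incubate 16 hr at 37 °C. Step 3: ONE-Glo, 30 min at room temperature, read luminescence.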
* marks the source's active call; other numbers are inactive results; u = inconclusive; x = no result shown; [ ] = another dose, or the depositor's remark. Unless noted, the call rests on the fitted dose curve; in most records, active means well fitted curve in the direction sought with a large enough effect; inconclusive means small, poorly fitted or top-dose-only effect, or another doubt; inactive means no such curve, though single readings can be large; an effect the other way counts as inactive or inconclusive. Potency means the concentration at half of the fitted maximal effect.

SMILES	SMN2 splice enh	Rab9 prom act	FLuc modulator	NPC1 promoter act	uPA surface inh	ELG1 genotoxic
O=C(NNC(=O)c1cc(-c2ccncc2)nc2ccccc12)c1cccc(Cl)c1	x	9%	-15%	0%	1%	-11%
COc1ccc(-c2csc(Nc3cccnc3)n2)cc1	7%	x	6µM*	x	-3%	x
O=C(Cc1csc(NC(=O)Nc2cccc(Cl)c2)n1)NC1CCCC1	x	1%	u	26%	1%	-6%
O=C(c1ccc(F)cc1)N1CCc2c([nH]c3ccccc23)C1c1ccc(Cl)cc1 (stereo not drawn)	x	x	0%	x	x	x
CSC1=NC2(CCN(C(=O)NC3CCCCC3)CC2)N=C1c1ccc(C)cc1	x	x	-15%	x	x	x
CCCCc1nc2cc(C(=O)N3CCN(c4nc(C)cnc4C)CC3)ccc2o1	x	u	15µM*	u	-7%	4%
C=CCNC(=S)N/N=C/c1ccc(-c2ccc(OC)cc2)o1	-14%	-4%	19µM*	13%	x	-17%
COc1ccc(CCNC(=O)Cn2nnc(-c3ccc(C(F)(F)F)cc3)n2)cc1OC	-4%	x	-1%	x	x	x
COc1ccc(-c2noc(CCc3ccccc3)n2)cc1	23%	u	15µM*	u	8%	u
COc1cc(OC)cc(C(=O)Nc2nnc(NC(=S)Nc3ccccc3)s2)c1	12%	-2%	-1%	-2%	5%	-5%
O=C(/C=C/c1ccccc1Cl)NNC(=O)c1ccncc1	x	20%	21µM*	2%	-6%	1%
Cc1ccc(S(=O)(=O)c2cnc(SCC(=O)Nc3ccccc3C(F)(F)F)[nH]c2=O)cc1C	-8%	x	11µM*	x	x	x
O=C(O)Cn1nnc(-c2ccc(OCc3ccccc3Cl)cc2)n1	x	-3%	19µM*	2%	-2%	5%
COc1ccc(C(=O)/C=C/Nc2ccc(C)cn2)cc1OC	11µM*	1.6µM*	8.5µM*	2.2µM*	-19%	u
O=C(Nc1ccc(F)cc1)c1nsc(Cl)c1Cl	11µM*	3.2µM*	4.8µM*	3.5µM*	-1%	u
CC(=O)Nc1ccc(S(=O)(=O)Nc2cc(-c3cn4ccccc4n3)ccc2C)cc1	u	x	17µM*	x	x	x
O=c1[nH][nH]c(C(F)(F)F)c1C=Nc1ccccc1Cl	-9%	1%	u	-4%	8%	0%
Cc1ccc(-n2ncc3c(SCC(=O)NNC(=O)C(C)C)ncnc32)cc1	x	13%[1.84 µM]	7.6µM*	24%	3%	8%
N#Cc1ccccc1Sc1ccccc1N	2%	1%	-17%	-2%	x	1%
CC(=O)c1oc2ccccc2c1N	5%	0%	6%	15%	x	0%
Cc1ccc2nc(-c3ccc(SCC(=O)Nc4ccc5c(c4)OCCO5)nc3)[nH]c2c1	u	2.8µM*	0.6µM*	3.2µM*	-7%	u
Cc1ccc(OCc2cc(C(=O)NCCc3cccnc3)no2)cc1C	x	u	u	u	2%	4%
CCOC(=O)c1sc(Nc2ccc(F)cc2)nc1C	4%	14%	-1%	2%	-3%	9%
C/C(=N\Nc1nccnc1Cl)c1ccc(F)cc1	x	u	24µM*	u	-6%	u
Oc1c(Br)cc(Cl)cc1C=Nc1ccc(N2CCOCC2)cc1	x	-6%	17µM*	0%	6%	-5%
SMILES	SMN2 splice enh	Rab9 prom act	FLuc modulator	NPC1 promoter act	uPA surface inh	ELG1 genotoxic
Cc1nc(N2CCCC2)ncc1C(=O)NCc1cccc(Cl)c1	x	x	-9%	x	x	x
Oc1cccc2ccc(/C=C/c3c(F)cccc3Cl)nc12	25µM*	4µM*	3µM*	u	0%	15µM*
Cc1ccc(C(=O)Nc2ccc3ncccc3c2)cc1	x	0.1µM*	0.11µM*	u	-20%	u
N#C/C(=C\c1ccc(-c2ccc(C(=O)O)cc2)o1)C(=O)Nc1ccc(F)cc1	x	u	2.4µM*	u	0%	2%
O=C(CSc1nnc(NC(=O)c2ccccc2)s1)NCC1CCCO1 (stereo not drawn)	x	2.8µM*	4.3µM*	3.5µM*	u	u
COc1cc(Cl)ccc1OCc1cc(C(=O)N2C[C@H]3CC[C@H]2C3)no1	x	1.4µM*	8.5µM*	3.5µM*	-11%	8.2µM*
